Bioassay records deposited in PubChem BioAssay by several laboratories.
Compounds with a hit are over-represented: about 3.9% of the library has one in this group of screens.
CCHFV vOTU inh – CCHFV vOTU protease inhibition. inhibition, % at 11.5 µM. hit rate 0.55% among 370,000. Pep-AMC fluorescence; in the data active means inhibition above about 30%
BoNT F protease – inhibitors of Botulinum neurotoxin F light chain protease; Multiplex microsphere protease cleavage assay, flow cytometry; inhibition, % at 10 µM; hit rate 0.22% among 360,000; AID 588497; in the data active means inhibition above about 35%, passing the limit was not always enough; inconclusive means no clear call, values can overlap the other calls
Anthrax LF prot – inhibitors of Bacillus anthracis lethal factor protease | multiplex microsphere protease cleavage assay, LF | inhibition, % at 10 µM | hit rate 0.12% among 360,000
Target sequence (P15917 whole entry, looked up): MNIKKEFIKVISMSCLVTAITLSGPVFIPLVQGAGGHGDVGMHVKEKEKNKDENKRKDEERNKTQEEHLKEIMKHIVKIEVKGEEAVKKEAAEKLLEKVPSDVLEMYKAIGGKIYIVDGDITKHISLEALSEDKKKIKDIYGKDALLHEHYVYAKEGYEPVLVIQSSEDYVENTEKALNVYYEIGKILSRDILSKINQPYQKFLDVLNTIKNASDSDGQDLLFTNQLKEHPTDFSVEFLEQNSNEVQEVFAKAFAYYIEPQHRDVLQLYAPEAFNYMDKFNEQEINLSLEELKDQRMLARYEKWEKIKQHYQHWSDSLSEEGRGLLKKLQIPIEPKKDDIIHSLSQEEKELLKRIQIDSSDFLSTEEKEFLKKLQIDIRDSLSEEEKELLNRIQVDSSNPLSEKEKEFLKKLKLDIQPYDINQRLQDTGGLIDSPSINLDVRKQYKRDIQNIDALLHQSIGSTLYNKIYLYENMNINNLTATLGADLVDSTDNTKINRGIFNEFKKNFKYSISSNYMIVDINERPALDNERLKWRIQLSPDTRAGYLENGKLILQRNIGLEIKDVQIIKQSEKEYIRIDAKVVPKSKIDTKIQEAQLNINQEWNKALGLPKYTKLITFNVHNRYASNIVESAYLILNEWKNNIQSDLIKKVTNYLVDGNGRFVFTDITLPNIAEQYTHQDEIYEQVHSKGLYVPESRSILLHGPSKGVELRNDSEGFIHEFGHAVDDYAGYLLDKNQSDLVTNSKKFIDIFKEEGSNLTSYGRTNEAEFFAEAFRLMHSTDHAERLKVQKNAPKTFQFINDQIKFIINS
BoNT-A LC inh2 – BoNT A light chain protease inhibition; multiplex microsphere protease substrate cleavage, flow cytometry; inhibition, % at 10 µM; hit rate 0.17% among 360,000; AID 588499
3CLpro inhibitor – SARS-CoV 3CLpro protease inhibition. recombinant SARS-CoV 3CLpro, quenched FRET peptide cleavage. inhibition, % at 6 µM. hit rate 0.14% among 290,000. AID 1706; in the data active means inhibition above about 12%
Autofluor counter – compound fluorescence in toxin protease inhibitor counterscreen. compound autofluorescence counterscreen, microsphere flow cytometry; hits give high values. fluorescence intensity (no concentration beside the values). hit rate 3.1% among 360,000; in the data active means fluorescence intensity above about 16000; inconclusive means no clear call, values can overlap the other calls
Numbers stand for hits; – = inactive; ? = inconclusive; · = no result shown. Unless noted, no stated cut-off is given here; in the data, active means inhibition above about 30%; inconclusive means no clear call, values can overlap the other calls; inactive means below that.

SMILES	CCHFV vOTU inh	BoNT F protease	Anthrax LF prot	BoNT-A LC inh2	3CLpro inhibitor	Autofluor counter
NS(=O)(=O)c1ccc(CCNc2nc(CN3CCCCC3)nc3sc4c(c23)CCC4)cc1	–	–	–	–	–	21682
Cc1cc(C(=O)CCl)c(C)n1Cc1ccco1	–	–	–	–	25	–
O=C(Cc1ccc(Cl)cc1)Nc1cccc(C(=O)Nc2ccccc2C(=O)O)c1	–	–	–	–	–	–
COC(=O)C1=C(C)N(Cc2ccc(F)cc2)C(=S)NC1c1ccc(Cl)cc1 (stereo not given)	–	·	·	·	·	·
O=c1cc(-c2ccccc2)[nH]c2[nH]n(-c3ccccc3)c(=O)c12	–	–	–	–	–	17478
O=C(N/N=C/c1ccsc1)c1ccc2ccccc2n1	–	–	–	–	–	–
O=C(NCc1ccncc1)/C(=C/c1cccc([N+](=O)[O-])c1)NC(=O)c1ccccc1	–	38	–	–	–	–
Cc1ccc(-n2c(-c3ccncc3)n[nH]c2=S)cc1	–	–	–	–	–	–
CCc1ccc(-c2ccc(SCC(=O)Nc3nnc(C)s3)nn2)cc1	–	–	–	–	–	–
Cc1nn2c(c1-c1ccc(Cl)cc1)N=C(c1ccco1)CC2c1ccccc1 (stereo not given)	–	–	–	–	–	22364
CC(C)OC(=O)CC(=O)CSc1nc2c(c(-c3cccs3)c1C#N)CCC2	–	–	–	29.5	–	–
O=C1NC(=O)N(CCC2=CCCCC2)C(=O)/C1=C/c1cccs1	–	37	?	–	–	–
Cc1cccc2cc(C(c3nnnn3CC3CCCO3)N3CCc4ccccc4C3)c(=O)[nH]c12 (stereo not given)	·	·	·	·	–	·
Cn1c(=O)n(Cc2ccccc2)c(=O)c2c1nc(NCC1CCCO1)n2Cc1ccccc1 (stereo not given)	–	–	–	–	–	24036
COc1ccc(/C=C/C(=O)NNC(=O)c2cc(C)oc2C)cc1	–	–	?	–	·	?
COc1cc(NS(=O)(=O)c2ccc(C)cc2)c2ncccc2c1	–	–	–	–	–	–
CCN(CC)S(=O)(=O)c1cccc(-c2nnc(SCC(=O)NC3CCCC3)n2N)c1	–	–	–	–	–	20557
COc1ccccc1NC(=O)Cc1noc(CSc2nnc(C)s2)n1	–	–	–	–	–	22803
C=CCN1C(=O)[C@@H](CC(=O)N2CCN(C(=O)C3CC3)CC2)[C@]2(C(=O)OC)CCCCC=C12	–	·	·	·	·	·
CCCN1CCN(C(=O)Nc2cccc(C(F)(F)F)c2)CC1	–	–	–	–	–	–
CCOC(=O)Cc1cc(=O)c2c(=O)n(-c3ccccc3)[nH]c2[nH]1	–	–	–	–	–	22135
Cc1ccc(-c2noc(CSc3nnc(-c4ccncc4)n3-c3ccc(C)cc3)n2)cc1	–	–	–	–	–	24919
O=C1/C(=C\c2ccc(-c3ccccc3Cl)o2)SC(=S)N1CC1CCCO1 (stereo not given)	–	–	59	189	–	–
Cc1nc2ncnn2c(N2CCN(C(c3ccccc3)c3ccccc3)CC2)c1C	–	–	–	–	–	18747
Cc1cccc(C)c1NC(=O)NS(=O)(=O)c1ccccc1	–	–	–	–	·	–
SMILES	CCHFV vOTU inh	BoNT F protease	Anthrax LF prot	BoNT-A LC inh2	3CLpro inhibitor	Autofluor counter
CCc1noc2cc(-c3ccccc3)n(C)c(=O)c12	–	·	·	·	·	·
COc1ccc(-c2c(C)nn3c(C)cc(C)nc23)cc1	–	?	–	–	–	–
CSc1nc2cc(C)nn2c(-c2ccccc2)c1C#N	–	?	–	–	–	–
CCCCCCc1cc2cc(-c3nnc(-c4ccccc4OC)o3)c(=O)oc2cc1O	–	–	–	?	–	22218
COC(=O)[C@H](CCSC)NC(=O)Nc1ccc(C)c(C)c1	–	–	–	–	–	21760
FC(F)(F)c1cc(Oc2ccc(Cl)cc2)nc(-c2ccccn2)n1	–	–	–	–	–	23289
O=c1c2ccc(Cl)cc2[nH]c(=S)n1CCC1=CCCCC1	–	–	–	–	–	–
O=C(c1csc2ccccc12)N1CCCCCC1	–	–	–	–	–	20758
O=C(Nc1ccc(Cl)cc1C(=O)NCCN1CCOCC1)c1ccc(Cl)cc1Cl	–	–	–	–	–	–
Cc1cc(C(=O)NC(=S)Nc2cccc(NC(=O)C(C)C)c2)ccc1[N+](=O)[O-]	–	–	–	–	–	–
Cc1ccc(-n2c(C(C)n3nc(C)c([N+](=O)[O-])c3C)n[nH]c2=S)cc1 (stereo not given)	–	–	–	–	–	19726
Cc1ccc[n+](CC2OCc3ccccc3CO2)c1	–	–	–	–	–	–
COc1ccc(NC(=O)c2cccnc2)cc1	–	?	–	–	–	–
COC(=O)C1=C(C)NC(C)=C(C(=O)OC)C1c1ccc(N(C)C)cc1	–	–	–	?	–	23084
Cc1ccc(CS(=O)Cc2ccc(C(=O)NCc3ccc4c(c3)OCO4)o2)cc1 (stereo not given)	–	–	–	–	–	–
O=C(CSc1nc2ccccc2[nH]1)NN=Cc1c(F)cccc1Cl	–	·	·	·	·	·
O=C1NC[C@@H](CCCCN2C[C@H](Cc3ccc(O)cc3)N(CCC3CCCCC3)C(=O)C2=O)N(Cc2ccccc2)C1=O	–	–	–	–	·	–
COc1cc(CC(=O)OCC(=O)Nc2ccc3c(c2)OCCO3)cc(OC)c1OC	–	–	–	–	–	–
CCn1c2ccccc2c2cc(NC(=O)COC(=O)c3cc(F)cc(F)c3)ccc21	–	·	·	·	·	·
CN(C1=C(N2CCOCC2)C(=O)c2ccccc2C1=O)c1ccccc1	–	–	–	–	–	–
Cc1c(O[C@@H]2O[C@H](CO)[C@@H](O)[C@H](O)[C@H]2O)ccc2c1oc(=O)c1ccccc12	–	35	–	–	–	–
CCOc1cc(NC(=O)CC(C)C)c(OCC)cc1NC(=O)CCn1nnc2ccccc21	–	–	–	–	–	21013
CCCC1C(c2ccc(OC)cc2)C(C#N)(C#N)C2(C#N)CC1(N)NC2=O (stereo not given)	–	–	–	–	–	20036
COc1ccc(-n2c(COc3ccc(C)cc3)nnc2SCC(=O)Nc2ccc(S(=O)(=O)Nc3cc(C)nc(C)n3)cc2)cc1	–	·	·	·	·	·
COc1ccc2c(c1)c(=O)oc1cc(OCC(=O)N3CCC(C)CC3)ccc12	·	–	–	–	–	20779
SMILES	CCHFV vOTU inh	BoNT F protease	Anthrax LF prot	BoNT-A LC inh2	3CLpro inhibitor	Autofluor counter
O=C1CSC(c2cccnc2)N1c1ccccc1 (stereo not given)	–	–	–	–	–	–
C=CCNC(=S)NNC(=O)c1ccncc1	–	–	–	–	–	–
Cc1c(NC(=O)C(C)OC(=O)Cc2ccccc2)c(=O)n(-c2ccccc2)n1C (stereo not given)	–	–	–	–	–	24503
O=C(c1cc(-c2cccs2)on1)N1CCN(c2ccc(F)cc2)CC1	–	–	–	–	–	21562
O=C(NCCO)c1ccc2nc(-c3ccco3)c(-c3ccco3)nc2c1	77.3	–	–	–	–	–
CC(C)C(=O)Nc1cccc(NC(=S)NC(=O)c2ccc([N+](=O)[O-])cc2)c1	–	–	–	?	–	22965
